# Test results reported in PubChem BioAssay (NCATS).
# Records with an inconclusive call do not appear. A call without a number means that no potency is given here. Calls of active or inactive are those of the source. Calls come from the whole dose curve; as a rule, active = well fitted cell-killing curve with a large enough effect; inconclusive = small, poorly fitted or top-dose-only effect, or effect the other way; inactive = no such curve, though single readings can be large or run the other way.
# Assay: qHTS of pediatric cancer cell lines to identify multiple opportunities for drug repurposing: Confirmatory screen for NB1643 cells (AID 1347109); note: nearly all actives have a fitted effect of over 45% in size
# Details: NB1643 neuroblastoma cell viability; series mostly up to 45.9 µM
# Description: Drug repurposing or repositioning has been offered as a strategy for drug development in oncology programs. This approach has special potential for childhood cancers and other rare or orphan diseases, where the expected return on new drug development has been a disincentive to pharmaceuticals.
# In this project we exploit the poly-pharmacology of drugs to discover new indications via phenotypic screening of a panel of 19 well-characterized cell lines derived from solid tumors seen in children and adolescents. The goal is to identify approved drugs with previously unrecognized anticancer properties that has the potential to reveal new mechanisms and biological processes involved in carcinogenesis or drug resistance. We employed a titration-based paradigm (quantitative high-throughput screening or qHTS), where all compounds were tested at multiple concentrations for their effect on cell viability. Concentration-response curves (CRCs) were derived directly from the primary screen, and both potency and efficacy values were used to identify compounds with robust bioactivity profiles. We screened the NIH Chemical Genomics Center (NCGC) Pharmaceutical Collection (NPC) and Mechanism Interrogation Plate (MIPE) small molecule collections of approved and investigational compounds against these cell lines; and measured metabolically active cells after 48 hours of compound treatment as a proxy for cell viability.
# Assay Submitter: Nathalia J. Martinez, National Center for Advancing Translational Sciences, National Institutes of Health, Rockville, MD, USA; email: natalia.martinez@nih.gov
# [1] Shen, M et al. Quantitative high-throughput phenotypic screening of pediatric cancer cell lines identifies multiple opportunities for drug repurposing. Oncotarget 2017 Dec 19;9(4):4758-4772. PMID 29435139.
# The cells were obtained from University of North Carolina (UNC), Pediatric Preclinical Testing Program (PPT), and Coriell Institute (CI).
# qHTS cell viability assay:
# Cells were assayed in growth media at a density of 500-1,000 cells/well. Five microliters of cells were dispensed into 1,536-well, white, solid-bottom, TC-treated plates (Greiner Bio One) using a multidrop dispenser and incubated at 37 degrees C, 5% CO2, under a humidified atmosphere for 5 hours. Twenty-three nanoliters of compounds and controls (neutral control DMSO or positive control bortezomib at final concentration of 2.3 µM) were subsequently transferred by Kalypsys pintool. For primary screens, the MIPE collection was tested at 11-point dilutions (final concentrations range from 0.78 nM to 46 µM) and the NPC collection at 8-point dilutions (final concentrations range from 0.59 nM to 46 µM). Compounds tested in follow-up screens were assayed at 11-point dilutions. Cells were incubated for 48 hours, followed by addition of 3 µL of CellTiter-Glo (Promega). After a 15 min incubation at room temperature, samples were analyzed for luminescence intensity using a ViewLux High-throughput CCD imager equipped with clear filters.
# Potency is the fitted concentration of half-maximal effect.
row,Compound,Potency
1,O=[N+]([O-])c1ccc(O)c2ncccc12,14.7 µM (active)
2,Cc1cc(OCCOCC[N+](C)(C)Cc2ccccc2)ccc1C(C)(C)CC(C)(C)C,8.27 µM (active)
3,CN(C)CCN(Cc1ccsc1)c1ccccn1,inactive
4,CCc1cc2cc(OC)c(OC)cc2c(Cc2ccccc2)n1,inactive
5,CCC(=O)O[C@]1(C(=O)COC)[C@@H](C)C[C@H]2[C@@H]3CCC4=CC(=O)C=C[C@]4(C)C3(F)[C@@H](O)C[C@@]21C (some centres not stated),inactive
6,CC(=O)[C@@]1(O)CC[C@H]2[C@@H]3C[C@H](C)C4=CC(=O)CC[C@]4(C)[C@H]3CC[C@@]21C,inactive
7,CCC1=C[C@@H]2CN(C1)Cc1c([nH]c3ccccc13)[C@@](C(=O)OC)(c1cc3c(cc1OC)N(C)[C@H]1[C@@](O)(C(=O)OC)[C@H](OC(C)=O)[C@]4(CC)C=CCN5CC[C@]31[C@@H]54)C2,0.104 µM (active)
8,N=C(N)c1ccc(OCCCOc2ccc(C(=N)N)cc2)cc1,inactive
9,Nc1ccc2cc3ccc(N)cc3nc2c1,7.37 µM (active)
10,CO[C@@H]1[C@@H](OC)[C@H](C)[C@@](O)(CC(=O)O)O[C@H]1[C@H](C)[C@H]1O[C@@]2(CC[C@@](C)([C@H]3CC[C@@](C)([C@@H]4O[C@@H]([C@H]5O[C@](C)(O)[C@H](C)C[C@@H]5C)C[C@@H]4OC4C[C@H](OC)[C@@H](OC)[C@H](C)O4)O3)O2)C[C@H](O)[C@H]1C (some centres not stated),0.737 µM (active)
11,CCCCC(=O)OCC(=O)[C@H]1[C@H](C)C[C@H]2[C@@H]3C[C@H](F)C4=CC(=O)C=C[C@]4(C)[C@@]3(F)[C@@H](O)C[C@@]21C,18.5 µM (active)
12,CCN(CC)CC(=O)OCC(=O)[C@@]1(O)CC[C@H]2[C@@H]3CCC4=CC(=O)CC[C@]4(C)[C@H]3[C@@H](O)C[C@@]21C,inactive
13,CCCCC(CC)CNC(=O)CC(C)OC(=O)CCC(=O)O (configuration not stated),inactive
14,CCCC(=O)O[C@]1(C(=O)CCl)[C@@H](C)C[C@H]2[C@@H]3CCC4=CC(=O)C=C[C@]4(C)[C@@]3(F)C(=O)C[C@@]21C,inactive
15,C[C@H]1C[C@H]2[C@@H]3CCC4=CC(=O)C=C[C@]4(C)[C@H]3C(=O)C[C@]2(C)[C@@]1(O)C(=O)CO,2.61 µM (active)
16,CC(=O)OCC(=O)[C@@]1(O)[C@H](OC(C)=O)C[C@H]2[C@@H]3CCC4=CC(=O)C=C[C@]4(C)[C@@]3(F)[C@@H](O)C[C@@]21C,inactive
17,C[C@]12CCC(=O)C=C1CC[C@@H]1[C@@H]2[C@@H](O)C[C@@]2(C)[C@H]1CC[C@]2(O)C(=O)COC(=O)CCC(=O)O,inactive
18,CC[C@@]1(O)C(=O)OCc2c1cc1n(c2=O)Cc2c-1nc1ccccc1c2/C=N/OC(C)(C)C,0.0414 µM (active)
19,CC(=O)O[C@@H]1C(=O)O[C@@H]2[C@H]1OC(=O)[C@@H]2OC(C)=O,inactive
20,Nc1c2ccccc2nc2ccccc12,4.14 µM (active)
21,CCOC(=O)O[C@]1(C(=O)OCCl)CC[C@H]2[C@@H]3CCC4=CC(=O)C=C[C@]4(C)[C@H]3[C@@H](O)C[C@@]21C,inactive
22,O=c1[nH]sc2cc(Cl)ccc12,8.27 µM (active)
23,CC(C)(C)CC(=O)OCC(=O)[C@@]1(O)CC[C@H]2[C@@H]3CCC4=CC(=O)C=C[C@]4(C)[C@H]3[C@@H](O)C[C@@]21C,inactive
24,COc1c(C)c2c(c(O)c1C/C=C(\C)CCC(=O)OCCN1CCOCC1)C(=O)OC2,1.31 µM (active)
25,CC(C)=CCC/C(C)=C/CC/C(C)=C/C(=O)OCC(=O)[C@@]1(O)CC[C@H]2[C@@H]3CCC4=CC(=O)C=C[C@]4(C)[C@H]3[C@@H](O)C[C@@]21C,23.3 µM (active)
26,CCCC(=O)O[C@]1(C(=O)COC(=O)CC)CC[C@H]2[C@@H]3CCC4=CC(=O)CC[C@]4(C)[C@H]3[C@@H](O)C[C@@]21C,inactive
27,CC(=O)OCC(=O)[C@@]1(O)CCC2C3CCC4=CC(=O)CC[C@]4(C)C3[C@@H](O)C[C@@]21C (some centres not stated),inactive
